The record followed here is PubChem BioAssay AID1745853 (National Center for Advancing Translational Sciences (NCATS), 2022).

Several values for one entry are separate records, joined by “and”; a condition that tells them apart may be missing. Identical values can stand only once. Screen size: about 25,000 compounds; about 970 (3.9%) were called active. About 8% were inconclusive and are not listed. This is one part of a sample in which actives are shown more often than they occur. The rule behind the calls is not given here.

Common to all, as to experiment: Primary Screen for Target Class Profiling of Small Molecule Inhibitors of Methyltransferases
In test [1] the target is Catechol O-methyltransferase (Homo sapiens) (UniProt P21964). The settings on record: purified enzyme, MTase-Glo SAH luminescence; activity change, negative = inhibition: at 40 µM, stronger effect = lower value; outcome: 40 uM. The source says: (§1) PI: Matthew D. Hall Ph.D. and Quinlin M. Hanson Ph.D.
(§2) National Center for Advancing Translational Sciences (NCATS)
(§3) National Institute of Health (NIH), Rockville, MD
(§4) Target class profiling (TCP) is a chemical biology approach amenable to investigating understudied biological targets. TCP is achieved by developing a generalizable assay platform and applying it to screen a curated set of compound libraries against representative members of a target class. Small molecule methyltransferases (SMMTase) are a subclass of methyltransferase that act on metabolites to modulate signaling pathways, metabolize xenobiotics, or balance the available methyl pool. We screened four curated libraries totaling 27,574 unique compounds against the SMMTases nicotinamide N-methyltransferase (NNMT), phenylethanolamine N-methyltransferase (PNMT), histamine N-methyltransferase (HNMT), glycine N-methyltransferase (GNMT), catechol O-methyltransferase (COMT), and guanidinoacetate N-methyltransferase (GAMT). The data generated by this TCP can be leveraged for informed tool molecule development. For example, in the associated publication we identified a chemotype of HNMT-selective inhibitors. Additionally, we identified a putative SMMTase-selective inhibitor with potential as a tool molecule for studying broader methyltransferase biology.
(§5) High-through put screening assays were developed at the National Center for Advancing Translational Science (NCATS) for the enzymes NNMT, PNMT, HNMT, GNMT, COMT, and GAMT. Enzymatic activity was measured as a function of SAM cofactor conversion using the MTase Glo kit (Promega) for all enzymes. All assays were performed in 1536-well format with substrates and SAM concentrations at KM values. Enzyme concentration and assay timing were optimized for 10-20% SAM conversion. Initial screening of 27,574 compounds was done as single-point assays using the highest compound concentration (40 uM). […] These compounds were replated in 11-point dose response and assayed against NNMT, PNMT, HNMT, GNMT, COMT, GAMT, and a counter-assay. The IC50 and efficacy (maximal response) values were determined for each dose-response curve. These values are also accounted for in the area under the curve (AUC) values.
(§6) PROTOCOL TABLE (as described by Inglese J, Shamu CE and Guy RK. 2007)
(§7) SEQUENCE No. (e.g., 1, 2, 3, etc.); […] (e.g., Cells, Incubation, Reagent, etc.); VALUE; DESCRIPTION.
(§8) 1; Reagent; 2 uL; SMMTase Enzyme (2x) in reaction buffer, columns 1- 48.
(§9) 2; Reagent; 1 uL; SAM (4x) in reaction buffer, columns 1-48.
(§10) 3; Controls; 23 nL; DMSO in column 4; sinefungin in DMSO (0 uM - 40 uM) in 7-point 1:2 dilution series (n = 2) in column 2.
(§11) 4; Compounds; 23 nL; Columns 5-48.
(§12) 5; Reagent; 1 uL; Substrate (4x) in reaction buffer, columns 2-48.
(§13) 6; Time; 20-30 min; Incubation.
(§14) 7; Reagent; 1 uL; MTase-Glo reagent (5X), columns 1-48.
(§15) 8; Time; 30 min; Incubation.
(§16) 9; Reagent; 5 uL; MTase-Glo Detection reagent, columns 1-48.
(§17) 10; Time; 30 min; Incubation, luminescence evolution.
(§18) 11; Detection; Luminescence; ViewLux uHTS Microplate Imager (PerkinElmer).
(§19) NOTES (numbers refer to Sequence numbers above)
(§20) 1, 2, 5. White Medium Binding Greiner 1536-well plates (Cat #789175-F, Greiner Bio-One, Monroe, NC); Reaction buffer: 50 mM Tris, pH 8.0, 3 mM MgCl2, 1 mM EDTA, 50 mM NaCl, 1 mM DTT, and 0.1 mg/mL BSA. Evaporation was prevented by covering assay plates with metal lids containing holes to allow gas diffusion.
(§21) 1. Six SMMTase were profiled: HNMT, GNMT, PNMT, COMT, NNMT, GAMT
(§22) 5. The corresponding substrate was used for each enzyme: HNMT - 5.3 uM Histamine; GNMT - >500 uM Glycine; PNMT - 16.2 uM Norephinephrine; COMT - 13.7 uM Norephinephrine; NNMT - 3.8 uM Nicotinamide; GAMT - 2.5 uM Guanidinoacetate.6, 8, 10. Room temperature
(§23) 6. Final reaction conditions: 10 nM COMT, 5 uM SAM, 15 uM norepinephrine, 50 mM Tris, pH 8.0, 3 mM MgCl2, 1 mM EDTA, 50 mM NaCl, 1 mM DTT, and 0.1 mg/mL BSA; refer to tables 2 and S1 for specific timing.
8. […]

In test [2] the target is Glycine N-methyltransferase (Homo sapiens) (UniProt Q14749). Conditions: purified enzyme, MTase-Glo SAH luminescence; measured here: GNMT inhibition; at 40 µM; stronger effect = lower value.
From the text: as §1, §2, §3, §4, §5, §6, §7, §8, §9, §10, §11, §12, §13, §14, §15, §16, §17, §18, §19, §20, §21, §22, §23
8. […]

Test [3] deals with Guanidinoacetate N-methyltransferase (Homo sapiens) (UniProt Q14353). Conditions: purified enzyme, MTase-Glo SAH luminescence; measured here: GAMT inhibition; at 40 µM; stronger effect = lower value.
From the text: as §1, §2, §3, §4, §5, §6, §7, §8, §9, §10, §11, §12, §13, §14, §15, §16, §17, §18, §19, §20, §21, §22, §23
8. […]

Test [4] has as its target Histamine N-methyltransferase (Homo sapiens) (UniProt P50135). Conditions: purified enzyme, MTase-Glo SAH luminescence; measured here: HNMT inhibition; at 40 µM; stronger effect = lower value.
From the text: as §1, §2, §3, §4, §5, §6, §7, §8, §9, §10, §11, §12, §13, §14, §15, §16, §17, §18, §19, §20, §21, §22, §23
8. […]

Test [5] has as its target Nicotinamide N-methyltransferase (Homo sapiens) (UniProt P40261). The settings on record: purified enzyme, MTase-Glo SAH luminescence; measured here: NNMT inhibition; at 40 µM; stronger effect = lower value.
From the text: as §1, §2, §3, §4, §5, §6, §7, §8, §9, §10, §11, §12, §13, §14, §15, §16, §17, §18, §19, §20, §21, §22, §23
8. […]

Test [6] concerns the target Phenylethanolamine N-methyltransferase (Homo sapiens) (UniProt P11086). The settings on record: purified enzyme, MTase-Glo SAH luminescence; measured here: PNMT inhibition; at 40 µM; stronger effect = lower value.
From the text: as §1, §2, §3, §4, §5, §6, §7, §8, §9, §10, §11, §12, §13, §14, §15, §16, §17, §18, §19, §20, §21, §22, §23
8. […]
% is set by controls: 0 for no effect and ±100 for the full control effect.

Nicotinamide N-methyltransferase (Homo sapiens), sequence (P40261 whole entry, looked up): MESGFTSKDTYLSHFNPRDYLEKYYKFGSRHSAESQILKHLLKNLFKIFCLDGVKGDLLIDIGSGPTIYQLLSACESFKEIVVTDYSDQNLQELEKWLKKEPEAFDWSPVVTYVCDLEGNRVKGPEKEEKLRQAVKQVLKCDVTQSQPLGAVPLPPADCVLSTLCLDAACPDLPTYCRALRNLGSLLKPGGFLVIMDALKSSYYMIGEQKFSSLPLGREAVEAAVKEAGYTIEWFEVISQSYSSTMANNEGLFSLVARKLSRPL
Histamine N-methyltransferase (Homo sapiens), sequence (P50135 whole entry, looked up): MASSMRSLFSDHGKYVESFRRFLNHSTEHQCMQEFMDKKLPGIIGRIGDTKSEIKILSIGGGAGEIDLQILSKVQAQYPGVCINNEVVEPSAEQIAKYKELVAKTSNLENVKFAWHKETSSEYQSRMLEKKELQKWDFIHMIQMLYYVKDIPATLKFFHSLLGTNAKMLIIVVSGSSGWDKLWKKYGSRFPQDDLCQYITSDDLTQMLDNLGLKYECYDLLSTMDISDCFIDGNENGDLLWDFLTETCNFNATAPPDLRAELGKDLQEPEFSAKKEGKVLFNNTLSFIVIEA
Catechol O-methyltransferase (Homo sapiens), sequence (P21964 whole entry, looked up): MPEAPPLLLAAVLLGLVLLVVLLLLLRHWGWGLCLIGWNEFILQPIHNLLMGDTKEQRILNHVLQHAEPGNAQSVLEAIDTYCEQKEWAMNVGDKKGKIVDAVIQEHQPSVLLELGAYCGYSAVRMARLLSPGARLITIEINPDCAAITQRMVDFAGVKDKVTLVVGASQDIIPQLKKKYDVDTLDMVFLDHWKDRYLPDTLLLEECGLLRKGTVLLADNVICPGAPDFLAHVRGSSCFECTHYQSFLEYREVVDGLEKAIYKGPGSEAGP
Phenylethanolamine N-methyltransferase (Homo sapiens), sequence (P11086 whole entry, looked up): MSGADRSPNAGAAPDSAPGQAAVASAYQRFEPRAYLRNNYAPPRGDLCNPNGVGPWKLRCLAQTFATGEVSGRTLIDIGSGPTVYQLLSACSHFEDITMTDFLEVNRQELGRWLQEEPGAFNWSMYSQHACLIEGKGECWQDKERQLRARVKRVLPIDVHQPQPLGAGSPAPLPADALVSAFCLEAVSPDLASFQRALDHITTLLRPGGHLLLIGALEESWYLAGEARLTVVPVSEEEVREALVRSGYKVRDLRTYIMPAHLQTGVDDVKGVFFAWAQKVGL
Glycine N-methyltransferase (Homo sapiens), sequence (Q14749 whole entry, looked up): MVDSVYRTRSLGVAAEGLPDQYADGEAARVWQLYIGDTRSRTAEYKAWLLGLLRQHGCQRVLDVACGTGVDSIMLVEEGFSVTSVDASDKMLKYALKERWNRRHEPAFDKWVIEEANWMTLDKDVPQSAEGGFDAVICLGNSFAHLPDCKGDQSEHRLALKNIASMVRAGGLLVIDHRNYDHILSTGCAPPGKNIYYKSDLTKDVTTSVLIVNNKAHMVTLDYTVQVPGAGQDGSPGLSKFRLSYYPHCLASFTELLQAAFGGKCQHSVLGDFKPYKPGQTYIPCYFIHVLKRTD

As for `COc1cc(NC(=O)CSc2nnc3n(CC(C)C)c(=O)c4ccccc4n23)cc(OC)c1`, the activity change, negative = inhibition in test [1] was 1.19% (inactive); in test [2], 0.652%; in test [3], 4.16%; in test [4] it was 4.88%; in test [5], 0.518%; in test [6], 1.8%.

Consider `COc1c2c(c(C)c3c1C(=O)OC3)OC1(C)CC(O)C34OC(O)(CCC3(C)C1C2)OC4(C)C` (stereo not given), for which the activity change, negative = inhibition in test [1] was -2.85% (inactive); in test [2], -1.14%; in test [3], -7.45%; in test [4] it was -0.188%; in test [5] it was -20.3%; in test [6] it was -0.001%.

On to `O=C(O)CC1CCC(c2ccc(-c3ccc(Nc4ccc(C(F)(F)F)nc4)cn3)cc2)CC1` (stereo not given), for which the activity change, negative = inhibition in test [1] was 17.9% (active); in test [2], -52.1%; in test [3], -12.8%; in test [4] it was 1.31%; in test [5] it was -35.3%; in test [6] it was -4.28%.

Regarding `CCOC(=O)c1cc2n(n1)CC(C)(C(=O)NC1CCCC1)N(c1ccc(C)cc1)C2=O` (stereo not given), the activity change, negative = inhibition was 2.4% (inactive) in test [1]; -0.39% in test [2]; 4.54% in test [3]; 3.6% in test [4]; -0.074% in test [5]; 2.88% in test [6].

Consider `CC1CCCC(NC(=O)C2(C)Cn3c(nc4ccccc43)C(=O)N2Cc2ccc(Cl)cc2)C1C` (stereo not given), for which the activity change, negative = inhibition in test [1] was 1.59% (inactive); in test [2] it was -0.93%; in test [3], 1.75%; in test [4], 0.57%; in test [5], 2.43%; in test [6], -2.27%.

`COc1ccc(NC(=O)c2ccc(-c3ccc(C(=N)N)cc3C)cc2)cc1N1CCN(C)CC1`: the activity change, negative = inhibition in test [1] is -7.6% (active); in test [2], -8.27%; in test [3] it was -7.77%; in test [4] it was -66.3%; in test [5], -22.1%; in test [6], -8.76%.

For `COc1ccc2cc3n(c2c1)CC(C)(C(=O)NC1CCCC1)N(CCc1ccc(SC)cc1)C3=O` (stereo not given), the activity change, negative = inhibition is -1.16% (inactive) in test [1]; 0.148% in test [2]; 0% in test [3]; 3.11% in test [4]; -0.661% in test [5]; -4.18% in test [6].

For the compound `CCCCCCc1cc2c(-c3ccccc3)cc(=O)oc2cc1OCC(N)=O`, the activity change, negative = inhibition in test [1] was -7.58% (inactive); in test [2] it was -9.86%; in test [3], 1.37%; in test [4] it was -0.051%; in test [5] it was -9%; in test [6], -8.85%.

Regarding `Cc1cc(Nc2cc(CN3CCOCC3)c3nc(C)c(Cc4ccc(Cl)cc4F)n3n2)n[nH]1`, the activity change, negative = inhibition in test [1] is -59.4% (active) and -59.9% (active); in test [2] it was -74.4% and -69.1%; in test [3], -49%; in test [4], -62.1% and -80.8%; in test [5] it was -98.7% and -69.4%; in test [6], -114% and -64.4%.

For the compound `COc1ccc(C(=O)N2CCN(C(=O)N3CC4CC(C3)[C@H]3CCCC(=O)N3C4)CC2)c(OC)n1` (stereo not given in full), the activity change, negative = inhibition in test [1] was 1.98% (inactive); in test [2], -0.248%; in test [3] it was 0.955%; in test [4], 0.52%; in test [5], -3.64%; in test [6], 0.052%.

For the compound `C[C@@H]1CC[C@]2(C(=O)O[C@@H]3O[C@H](CO)[C@@H](O)[C@H](O)[C@H]3O)CC[C@]3(C)C(=CCC4[C@@]5(C)C[C@@H](O)[C@H](O)[C@](C)(C(=O)O)C5CC[C@]43C)[C@@H]2[C@]1(C)O` (stereo not given in full), the activity change, negative = inhibition in test [1] was 4.37% (inactive); in test [2] it was 6.36%; in test [3], 4.44%; in test [4], 15.1%; in test [5], -9.25%; in test [6], 7.5%.

As to `N#CSc1cc(SC#N)c(N)nc1N`, the activity change, negative = inhibition in test [1] is -62.1% (active); in test [2] it was -92.7%; in test [3], -77.3%; in test [4] it was -92.3%; in test [5], -58.6%; in test [6], -40.8%.

For the compound `Cc1ccc(OCCC2CCN(C(=O)Cn3cnc4c3c(=O)n(C)c(=O)n4C)C2)cc1` (stereo not given), the activity change, negative = inhibition in test [1] was -5.48% (inactive); in test [2] it was -7.34%; in test [3] it was -5.09%; in test [4] it was -2.32%; in test [5], -21%; in test [6], -7.16%.

Regarding `Cc1cccc(CCNC(=O)c2cc3n(n2)CC(C)(C(=O)NCc2ccccc2)N(C)C3=O)c1` (stereo not given), the activity change, negative = inhibition in test [1] is 0.858% (inactive); in test [2] it was 3.01%; in test [3], 0.251%; in test [4] it was 3.89%; in test [5] it was 3.49%; in test [6], 1.3%.

Consider `CCCCN1C(=O)c2cc(C(=O)NCc3cccc(OC)c3)nn2CC1(C)C(=O)NC1CCCC1` (stereo not given), for which the activity change, negative = inhibition in test [1] was 4.35% (inactive); in test [2], 5.79%; in test [3], 1.34%; in test [4], 1.56%; in test [5], 5.98%; in test [6] it was 5.6%.
